Screening data as filed in PubChem BioAssay.
PAD4 inh: blocks human protein arginine deiminase 4; Q9UM07; 330,000 tested, 0.41% active; inhibition, % at 6.36 µM; recombinant PAD4, RCA probe fluorescence polarization;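 active = percent inhibition above a cutoff equal to the mean of all tested compounds plus 3 SD, cut at about 15% in these data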;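 note: 0% = PAD4 with RCA probe and DMSO and 100% = probe without PAD4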
LYPLA2 counter: blocks human lysophospholipase 2, a PME1 counter-screen; O95372; recombinant LYPLA2, FP-Rh probe fluorescence polarization; inhibition, % at 5.9 µM; 320,000 tested, 0.38% active;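 active = inhibition above the screen-wide mean plus 3 SD, limit set per campaign, cut at about 26% in these data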;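 note: 0% = LYPLA2 with DMSO and 100% = wells lacking LYPLA2 enzyme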
PME-1 primary: blocks human protein phosphatase methylesterase 1; Q9Y570; recombinant PME-1, FP-Rh probe fluorescence polarization; inhibition, % at 5.9 µM; 320,000 tested, 0.53% active; AID 2130;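 active = inhibition above the campaign mean of all compounds plus 3 SD, cut at about 26% in these data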;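 note: competitive labeling of PME-1 active site by serine hydrolase directed probe; 0% = PME-1 with DMSO and 100% = wells lacking PME-1 enzyme; inhibitors block probe labeling so polarization falls and inhibition rises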
Target sequence (Q9Y570 whole entry, looked up): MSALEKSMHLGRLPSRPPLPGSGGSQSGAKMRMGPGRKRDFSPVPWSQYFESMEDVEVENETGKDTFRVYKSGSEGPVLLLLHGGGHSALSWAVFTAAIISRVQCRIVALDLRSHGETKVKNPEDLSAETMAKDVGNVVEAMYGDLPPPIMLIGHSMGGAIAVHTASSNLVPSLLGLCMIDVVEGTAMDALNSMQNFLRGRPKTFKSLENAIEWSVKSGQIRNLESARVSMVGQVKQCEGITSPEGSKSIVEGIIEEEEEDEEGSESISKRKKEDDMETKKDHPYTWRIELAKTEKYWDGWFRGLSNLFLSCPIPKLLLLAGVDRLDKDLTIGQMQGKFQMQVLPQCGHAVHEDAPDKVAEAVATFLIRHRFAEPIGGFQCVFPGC
LYPLA1 inh: blocks human lysophospholipase 1, a PME1 counter-screen | recombinant LYPLA1, FP-Rh probe fluorescence polarization | inhibition, % at 5.9 µM | 320,000 tested, 0.16% active;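 active = inhibition above the mean of all tested compounds plus 3 SD, set per campaign, cut at about 14% in these data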;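 note: inhibitors block serine hydrolase probe labeling of LYPLA1 so polarization falls; 0% = enzyme with DMSO and 100% = wells lacking LYPLA1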
Target sequence (O75608 whole entry, looked up): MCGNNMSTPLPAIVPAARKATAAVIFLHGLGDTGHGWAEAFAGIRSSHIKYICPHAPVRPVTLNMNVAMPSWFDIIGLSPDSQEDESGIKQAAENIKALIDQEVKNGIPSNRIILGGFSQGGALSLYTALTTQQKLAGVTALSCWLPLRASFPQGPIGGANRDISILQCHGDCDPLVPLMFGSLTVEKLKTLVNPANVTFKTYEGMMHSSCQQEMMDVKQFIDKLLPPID
Fam108B inh: counter-screen for RBBP9 inhibitors: inhibitors of mouse Fam108B | recombinant Fam108B, FP-Rh probe fluorescence polarization | inhibition, % at 9.51 µM | 300,000 tested, 0.33% active | AID 1947;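 active = inhibition above the screen mean inhibition plus 3 SD, computed separately per campaign, cut at about 18% in these data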;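 note: inhibitors lower polarization as less probe binds the enzyme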
GSTO1 inh: blocks human GSTO1 in RBBP9 counter-screen. P78417. recombinant GSTO1, activity-based probe fluorescence polarization. inhibition, % at 5.96 µM. 300,000 tested, 1.1% active. AID 1974;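 active = inhibition above the campaign mean inhibition plus 3 SD, cut at about 35% in these data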;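 note: 0% = GSTO1-1 with DMSO and 100% = wells lacking GSTO1-1 enzyme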
LYPLA2 confirm: counter-screen for PME1 inhibitors: confirmation of human LYPLA2 inhibitors. shares compounds with LYPLA2 counter. recombinant LYPLA2, FP-Rh probe fluorescence polarization. inhibition, % at 5.9 µM. 1,100 tested, 72% active. AID 2232;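 active = mean inhibition across replicates above the hit cutoff set in the primary screen, cut at about 26% in these data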;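 note: blocked labeling of the enzyme by serine hydrolase FP-Rh probe lowers polarization; 0% = enzyme with DMSO and 100% = wells lacking LYPLA2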
Numbers without * were called inactive; . = not tested or not shown. This is a sample that favours compounds with a hit; in the whole collection about 1.8% have one here.

SMILES	PAD4 inh	LYPLA2 counter	PME-1 primary	LYPLA1 inh	Fam108B inh	GSTO1 inh	LYPLA2 confirm
COc1cc(CNC(C)(C)CO)ccc1OCC(=O)NC(C)(C)C	-3	12	2	2	7	-4	.
Cc1cccc(C(=O)OCC(=O)N2CCCCCC2)c1	-6	-6	0	-4	.	.	.
Cn1cc(C(=O)NCCN2CCN(c3cccc(Cl)c3)CC2)c2c3ccccc3n(C)c2c1=O	3	26*	3	7	0	2	35*
O=[N+]([O-])c1ccccc1-c1nc(-c2ccc(Br)o2)no1	-6	32*	3	0	-1	0	29*
CCOC(=O)c1nn(-c2ccc(Br)cc2)cc1C(=O)c1cccc2ccccc12	2	-8	-4	-5	-2	0	.
CC(C)Cn1c(=O)c2sccc2n2c(CCCC(=O)N3CCC(N4CCCCC4)CC3)nnc12	1	3	-2	4	2	11	.
O=C(CSc1nnc(-c2cccs2)n1C1CC1)NCC1CCCO1 (stereo not drawn)	1	5	1	2	.	.	.
O=C(COc1ccc2ccccc2c1)NCC(=O)N/N=C/c1ccco1	-3	30*	-3	0	-1	0	-4
N#Cc1ccc(CN2CCN(C(=O)Cn3nc(C(N)=O)c4ccccc4c3=O)CC2)cc1	8	29*	-1	0	-2	0	14
COc1cccc(C2C3(C#N)C(N)=NC(OC)(OC)C23C#N)c1 (stereo not drawn)	0	-1	-4	2	5	2	.
CCN(CC)C(=O)CCCc1c[nH]c2ccccc12	-2	-3	-4	0	-1	-1	.
CCOc1ccc(C(=O)C2CCN(C(=O)c3ccc([N+](=O)[O-])cc3)CC2)cc1	-4	33*	4	3	0	2	31*
COC(=O)[C@@]1(Cc2ccccc2)[C@H]2C(=O)N(Cc3ccccc3)C(=O)[C@H]2[C@H]2CN=C(SC)N21	-2	.	.	.	.	.	.
Cc1coc2c1C(=O)C(=O)c1c-2ccc2c1CCCC2(C)C	-1	35*	8	5	8	28	56*
O=C(O)CN1C(=O)/C(=C\c2cc(Br)ccc2OCc2ccc(F)cc2)SC1=S	-4	41*	7	-4	-1	-9	44*
Cc1cccc(Oc2cc(NC(=O)Cn3cnc([N+](=O)[O-])n3)cc([N+](=O)[O-])c2)c1	0	42*	5	-14	-4	-16	24
CC(C)N1CCc2c(sc(NC(=O)c3ccc(C(=O)c4ccccc4)cc3)c2C(N)=O)C1	-2	26*	-2	-5	3	-107	31*
CCN(Cc1nc(-c2ccc(OC)c(OC)c2)no1)C(=O)c1ccc2c(c1)OCO2	-5	-3	-1	3	2	-5	.
COc1cc(OC)c(NC(=S)Nc2cccc(C(C)=O)c2)cc1Cl	0	6	11	-7	16	-4	.
CCCCCC1CC(CC(=O)O)C(=O)O1 (stereo not drawn)	4	1	0	0	-1	6	.
N#C/C(=C\c1ccc(Cl)cc1)c1nc2ncccc2[nH]1	-1	-1	-6	-3	4	16	.
O=C(CCN1C(=O)/C(=C/c2ccccc2)SC1=S)NNC(=O)c1cccnc1	-3	-5	-7	-2	1	6	.
COc1ccc(-c2cc(C)no2)cc1S(=O)(=O)N1CCN(c2cccc(C)c2)C(C)C1 (stereo not drawn)	1	32*	-2	-4	0	7	31*
CCN(CC(=O)NCc1cccs1)C(=O)c1cc(S(=O)(=O)N2CCOCC2)ccc1C	0	29*	4	-4	2	-4	-2
Cc1ncc([N+](=O)[O-])n1CC(=O)Nc1ccc2c(c1)OCO2	-6	26*	-2	-2	-6	3	25
SMILES	PAD4 inh	LYPLA2 counter	PME-1 primary	LYPLA1 inh	Fam108B inh	GSTO1 inh	LYPLA2 confirm
Cc1ccc(C(CNC(=O)C(=O)Nc2ccc3c(c2)OCCO3)N2CCN(C)CC2)cc1 (stereo not drawn)	-6	44*	-3	-4	-1	6	0
COc1ccc(CCNC(=O)CCCOc2ccc(C)cc2)cc1OC	3	3	-3	1	-2	-3	.
COc1ccc(CC2(CO)CCN(Cc3cccn3-c3ccccn3)CC2)cc1	-2	0	4	0	0	-8	.
O=c1ccc(-c2ccccc2)nn1Cc1ccc(F)cc1Cl	-2	35*	1	-3	4	-2	34*
O=C(Nc1cccc(Oc2ccc(C(=O)O)c(C(=O)O)c2)c1)c1ccc(-c2ccccc2)cc1	-3	54*	-21	-1	-15	-16	40*
COc1ccccc1C(=O)Nc1ccnn1C1CCN(CCCC2CCCC2)CC1	-2	15	4	7	-2	-12	.
Cc1cc(C)cc(NC2=C(N)C(=O)c3ccccc3C2=O)c1	13	22	6	1	3	22	.
O=C(/C=C/c1ccco1)OCC1CCCN2CCCCC12 (stereo not drawn)	3	0	-4	-1	-2	9	.
O=C(NC(=S)N1CCN(c2ccc(C(F)(F)F)cc2[N+](=O)[O-])CC1)c1cccs1	0	36*	-5	-1	3	6	30*
CCN1CCN(C(=O)c2ccc3c(c2)S(=O)(=O)c2ccccc2C3=O)CC1	1	40*	2	6	5	-11	44*
Cc1ccc(C)c(N2CCN(C(=O)c3ccc4nsnc4c3)CC2)c1	2	-3	1	-2	-3	3	.
COC(=O)c1ccc(NC(=O)C(=O)N2CCN(C(=S)Nc3ccccc3OC)CC2)cc1	-2	5	1	0	1	0	.
O=C(NCC(=O)N1CCN(C/C=C/c2ccccc2)CC1)c1ccc(OC(F)F)cc1	0	35*	-1	1	.	.	32*
Cc1ccc(-n2nnnc2CN2CCCCC2)cc1	0	33*	3	4	0	1	1
CCOC(=O)c1c(C)[nH]c(C)c1S(=O)(=O)NCCc1ccco1	-3	-8	-2	-3	1	0	.
CCOC(=O)N1CC=C2C(C#N)=C(N)C(C#N)(C#N)[C@H](c3ccc(OCC)c(OCC)c3)[C@H]2C1	0	0	18	0	5	2	.
COc1cccc(NC(=O)CN2C(=O)COc3ccc(C)cc32)c1	1	31*	-1	3	-1	5	29*
O=C(CN1C(=O)COc2ccc(S(=O)(=O)N3CCCC3)cc21)Nc1cccc(F)c1	-4	41*	5	-2	3	0	47*
